# Assay results taken from PubChem BioAssay (Tox21).
# “And” between values parts separate entries of the source, which are not always exact repeats. Identical values can stand only once. Records with an inconclusive call do not appear. Entries that show only a call come without a potency. The source made the active and inactive calls. Calls come from the whole dose curve; as a rule, active = well fitted curve in the direction sought with a large enough effect in the repeat runs; inconclusive = weak or mixed curves; inactive = no such curve, though single readings can be large; an effect the other way counts as inactive or inconclusive.
# Tests used:
# [1] = qHTS assay to identify small molecule antagonists of the glucocorticoid receptor (GR) signaling pathway - cell viability counter screen (AID 720693); note: nearly all actives have a fitted effect of over 55% in size
# [2] = qHTS assay for identifying genotoxic compounds that show differential cytotoxicity against isogenic chicken DT40 cell lines with known DNA damage response pathways - wild type cell line (AID 743012); note: nearly all actives have a fitted effect of over 60% in size; note: potency is the fitted concentration of half-maximal effect
# In short: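 Viability of DNA repair-proficient chicken DT40 cells was assessed by CellTiter-Glo luminescence following 40 h compound exposure at 37 C/5% CO2.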
# [3] = qHTS assay for identifying genotoxic compounds that show differential cytotoxicity against isogenic chicken DT40 cell lines with known DNA damage response pathways - Rev3 mutant cell line (AID 743014); note: nearly all actives have a fitted effect of over 55% in size; note: potency is the fitted concentration of half-maximal effect
# [4] = qHTS assay for identifying genotoxic compounds that show differential cytotoxicity against isogenic chicken DT40 cell lines with known DNA damage response pathways - Rad54/Ku70 mutant cell line (AID 743015); note: nearly all actives have a fitted effect of over 60% in size; note: potency is the fitted concentration of half-maximal effect
# [5] = qHTS assay to identify small molecule antagonists of the androgen receptor (AR) signaling pathway - cell viability counter screen (AID 743033; note: nearly all actives have a fitted effect of over 45% in size)
# [6] = qHTS assay to identify small molecule antagonists of the androgen receptor (AR) signaling pathway using the MDA cell line - cell viability counter screen (AID 743041; note: nearly all actives have a fitted effect of over 45% in size)
# In short: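 Compound exposure lasted 16 h at 37C in MDA-kb2 AR-luc cells stimulated with R1881. Protease-based CellTiter-Fluor reagent was applied for the final 30 min and fluorescence measured.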
SMILES,Potency [1],Potency [2],Potency [3],Potency [4],Potency [5],Potency [6]
O=C1N=C2SCCN2C(=O)C1Cc1ccc(Cl)cc1 (stereo not given),inactive,inactive,inactive,inactive,inactive,inactive
CCCOc1ccc2nc(NC(=O)OC)sc2c1,inactive,2.37 µM (active),2.66 µM (active),3.35 µM (active),inactive,inactive
O=c1[nH]cnc2[nH]cc(CN3CCCCC3)c12,inactive,inactive,inactive,inactive,inactive,inactive
CC1(C)C2CC[C@]3(C)[C@H](C(=O)C=C4[C@@H]5C[C@@](C)(C(=O)O)CC[C@]5(C)CC[C@]43C)[C@@]2(C)CC[C@@H]1O[C@H]1O[C@H](C(=O)O)[C@@H](O)[C@H](O)[C@H]1O[C@@H]1O[C@H](C(=O)O)[C@@H](O)[C@H](O)[C@H]1O (stereo not given in full),inactive,inactive,inactive,inactive,inactive,inactive
FC(F)(F)C(F)(F)C(F)(F)C(F)(F)C(F)(F)C(F)(F)F,inactive,inactive,inactive,inactive,inactive,inactive
O=P(O)(O)OC(CO)CO,inactive,inactive,inactive,inactive,inactive,inactive
Cc1cccc(Nc2ncccc2C(=O)O)c1C,inactive,inactive,inactive,inactive,inactive,inactive
CN1c2cc(O)c(N=NC(N)=O)cc2CC1S(=O)(=O)O (stereo not given),inactive,inactive,inactive,inactive,inactive,inactive
N[C@H](CCC(=O)O)C(=O)O,inactive,inactive,inactive,inactive,inactive,inactive
O=C(c1cc2ccccc2o1)N1CCN(Cc2ccccc2)CC1,inactive,26.6 µM (active),29.8 µM (active),29.8 µM (active),inactive,inactive
O=C(NNCNNC(=O)c1ccncc1)c1ccncc1,inactive,inactive,inactive,inactive,inactive,inactive
CCN1C(=O)NC(c2ccccc2)C1=O (stereo not given),inactive,inactive,inactive,inactive,inactive,inactive
C=C[C@]1(C)C[C@@H](OC(=O)CSCCN(CC)CC)[C@]2(C)[C@H](C)CC[C@]3(CCC(=O)[C@H]32)[C@@H](C)[C@@H]1O,inactive,5.31 µM (active),5.96 µM (active),6.68 µM (active),inactive,inactive
O=C(O)c1cc(O)c2c(c1)[O][Bi][O]2,inactive,inactive,inactive,inactive,inactive,inactive
O=C1O[C@H]2[C@H](O)[C@@H]1OC(O)[C@H]2O (stereo not given in full),inactive,inactive,inactive,inactive,inactive,inactive
COc1ccc2cc([C@H](C)CO)ccc2c1,inactive,inactive,inactive,inactive,inactive,inactive
C[C@]12CC[C@@H]3c4ccc(OS(=O)(=O)O)cc4CC[C@H]3[C@@H]1CCC2=O,inactive,inactive,inactive,inactive,inactive,inactive
NC(N)=NCC1COc2ccccc2O1 (stereo not given),inactive,inactive,inactive,inactive,inactive,inactive
N[C@@H](C(=O)N[C@@H]1C(=O)N2C(C(=O)O)=C(Cl)CC[C@H]12)c1ccccc1,inactive,inactive,inactive,inactive,inactive,inactive
COc1c(O[C@@H]2O[C@H](CO)[C@@H](O)[C@H](O)[C@H]2O)cc2c(c1OC)-c1ccc(SC)c(=O)cc1[C@@H](NC(C)=O)CC2,inactive,inactive,inactive,inactive,inactive,inactive

SMILES,Potency [1],Potency [2],Potency [3],Potency [4],Potency [5],Potency [6]
CC(=O)O[C@H]1C[C@@H]2CC[C@@H]3[C@H](CC[C@@]4(C)[C@H]3C[C@H](N3CC[N+](C)(C)CC3)[C@@H]4OC(C)=O)[C@@]2(C)C[C@@H]1N1CC[N+](C)(C)CC1,inactive,inactive,inactive,inactive,inactive,inactive
c1ccc2c(c1)Sc1ccccc1N2CCN1CCCC1,inactive,10.6 µM (active),8.41 µM (active),16.8 µM (active),inactive,inactive
CCCCCCC(=O)O[C@H]1CC[C@H]2[C@@H]3CCc4cc(O)ccc4[C@H]3CC[C@]12C,inactive,inactive,inactive,inactive,inactive,inactive
CN1[C@@H]2CC[C@H]1CC(OC(c1ccccc1)c1ccccc1)C2 (stereo not given in full),inactive,5.31 µM (active) and 13.3 µM (active) and 6.68 µM (active),5.31 µM (active) and 8.41 µM (active) and 4.22 µM (active),8.41 µM (active) and 23.7 µM (active) and 11.9 µM (active),inactive,inactive
C[C@H]1C[C@H]2[C@@H]3CCC4=CC(=O)C=C[C@]4(C)[C@@]3(F)[C@@H](O)C[C@]2(C)[C@@]1(O)C(=O)CCl,inactive,18.8 µM (active),26.6 µM (active),23.7 µM (active),inactive,inactive
C[C@@H](O)[C@H]1C(=O)N2C(C(=O)[O-])=C(SC3Cn4cnc[n+]4C3)[C@H](C)[C@H]12 (stereo not given in full),inactive,inactive,inactive,inactive,inactive,inactive
CCC(=O)O[C@]1(C(=O)CCl)[C@@H](C)C[C@H]2[C@@H]3C[C@H](F)C4=CC(=O)C=C[C@]4(C)[C@@]3(F)[C@@H](O)C[C@@]21C,inactive,11.9 µM (active),7.5 µM (active),23.7 µM (active),inactive,inactive
O=C(O)[C@H]1/C(=C/CO)O[C@@H]2CC(=O)N21,inactive,inactive,inactive,inactive,inactive,inactive
Cn1nnnc1SCC1=C(C(=O)O)N2C(=O)[C@@H](NC(=O)[C@H](O)c3ccccc3)[C@H]2SC1,inactive,inactive,inactive,inactive,inactive,inactive
CC(O)[C@@H]1NC(=O)[C@H](CCCCN)NC(=O)[C@@H](Cc2c[nH]c3ccccc23)NC(=O)[C@H](Cc2ccccc2)NC(=O)[C@@H](NC(=O)[C@H](N)Cc2ccccc2)CSSC[C@@H](C(=O)N[C@H](CO)[C@@H](C)O)NC1=O (stereo not given in full),inactive,inactive,inactive,inactive,inactive,inactive
CCCCCCCCCCCC(=O)OC[C@@H](O)C1OC[C@H](O)[C@H]1O (stereo not given in full),inactive,inactive,inactive,inactive,inactive,inactive
CCCCCC(O)/C=C/C=O (stereo not given),inactive,inactive,inactive,inactive,inactive,inactive
CCOC(=O)C1=C(COCCN)NC(C)=C(C(=O)OC)C1c1ccccc1Cl (stereo not given),inactive,7.5 µM (active),13.3 µM (active),13.3 µM (active),inactive,inactive
C/C(=C(\CCOC(=O)c1ccccc1)SS/C(CCOC(=O)c1ccccc1)=C(/C)N(C=O)Cc1cnc(C)nc1N)N(C=O)Cc1cnc(C)nc1N,inactive,10.6 µM (active),23.7 µM (active),26.6 µM (active),inactive,inactive
CCCN(CC)C(CC)C(=O)Nc1c(C)cccc1C (stereo not given),inactive,inactive,inactive,inactive,inactive,inactive
CC(C)(C)CC(=O)OCC(=O)[C@@]12OC(C)(C)O[C@@H]1C[C@H]1[C@@H]3CCC4=CC(=O)C=C[C@]4(C)[C@@]3(F)[C@@H](O)C[C@@]12C,inactive,inactive,inactive,inactive,inactive,inactive
C=CCOc1ccc(CC(=O)O)cc1Cl,inactive,inactive,inactive,inactive,inactive,inactive
COC(=O)C1=C(C#N)NC(C)=C(C(=O)OC(C)C)C1c1cccc([N+](=O)[O-])c1 (stereo not given),inactive,13.3 µM (active),23.7 µM (active),18.8 µM (active),inactive,inactive
NC[C@@H]1O[C@H](O[C@H]2[C@@H](O)[C@H](O[C@@H]3[C@@H](O)[C@H](N)C[C@H](N)[C@H]3O[C@H]3O[C@H](CN)[C@@H](O)[C@H](O)[C@H]3N)O[C@@H]2CO)[C@H](N)[C@@H](O)[C@@H]1O,inactive,inactive,inactive,inactive,inactive,inactive
Cc1ccccc1OCC(O)CNCCOc1ccc(C(N)=O)cc1 (stereo not given),inactive,inactive,inactive,inactive,inactive,inactive
